In the library only some 11% were active in any assay of this set; here they are far more common.
BAZ2B block: qHTS Assay for Inhibitors of BAZ2B; AlphaScreen BAZ2B-H3K14Ac peptide displacement; Potency, µM (titrated, usually from 114 µM), inactives show at the top dose activity change, negative = inhibition, most hits filed as inhibitors; hit rate 4.4% among 360,000; AID 504333, 2011; note: % is set by controls: 0 for no effect and ±100 for the full control effect; nearly all actives have a fitted effect of over 60% in size
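Multi-concentration screen (max 110 uM) measuring displacement of acetylated histone H3 peptide from BAZ2B by AlphaScreen, using 50 nM protein, 50 nM peptide and 10 ug/mL streptavidin donor plus Ni-chelate acceptor beads.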
G9a block: qHTS Assay for Inhibitors of Histone Lysine Methyltransferase G9a; hit rate 8.8% among 350,000; G9a H3K9 monomethylation, AlphaScreen, 2 h; Histone-lysine N-methyltransferase EHMT2 (Homo sapiens), Q96KQ7; Potency, µM (titrated, usually from 102 µM), for the others: at the highest dose activity, negative = inhibition, usual class: inhibitors; note: % is set by controls: 0 for no effect and ±100 for the full control effect; nearly all actives have a fitted effect of over 75% in size
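Enzyme 20 nM + cpd, 15 min RT; add b-H3K9 pep 500 nM / SAM 20 uM; 2 h RT; anti-H3K9me1 Ab 0.5 ug/mL + SA donor / anti-rabbit acceptor beads 20 ug/mL each, 10 min; AlphaScreen read.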
JMJD2A Tudor inh: qHTS Assay for Inhibitors of JMJD2A-Tudor Domain | AlphaScreen JMJD2A-Tudor / H3K4me3 peptide binding | AID 504339, 2011 | Lysine-specific demethylase 4A (Homo sapiens), O75164 | hit rate 4.4% among 390,000 | Potency, µM (doses to about 114 µM), for inactives: top-dose activity change, negative = inhibition, usual class: inhibitors; note: % is set by controls: 0 for no effect and ±100 for the full control effect; nearly all actives have a fitted effect of over 50% in size
Target sequence (O75164 whole entry, looked up, the tested form may be a part): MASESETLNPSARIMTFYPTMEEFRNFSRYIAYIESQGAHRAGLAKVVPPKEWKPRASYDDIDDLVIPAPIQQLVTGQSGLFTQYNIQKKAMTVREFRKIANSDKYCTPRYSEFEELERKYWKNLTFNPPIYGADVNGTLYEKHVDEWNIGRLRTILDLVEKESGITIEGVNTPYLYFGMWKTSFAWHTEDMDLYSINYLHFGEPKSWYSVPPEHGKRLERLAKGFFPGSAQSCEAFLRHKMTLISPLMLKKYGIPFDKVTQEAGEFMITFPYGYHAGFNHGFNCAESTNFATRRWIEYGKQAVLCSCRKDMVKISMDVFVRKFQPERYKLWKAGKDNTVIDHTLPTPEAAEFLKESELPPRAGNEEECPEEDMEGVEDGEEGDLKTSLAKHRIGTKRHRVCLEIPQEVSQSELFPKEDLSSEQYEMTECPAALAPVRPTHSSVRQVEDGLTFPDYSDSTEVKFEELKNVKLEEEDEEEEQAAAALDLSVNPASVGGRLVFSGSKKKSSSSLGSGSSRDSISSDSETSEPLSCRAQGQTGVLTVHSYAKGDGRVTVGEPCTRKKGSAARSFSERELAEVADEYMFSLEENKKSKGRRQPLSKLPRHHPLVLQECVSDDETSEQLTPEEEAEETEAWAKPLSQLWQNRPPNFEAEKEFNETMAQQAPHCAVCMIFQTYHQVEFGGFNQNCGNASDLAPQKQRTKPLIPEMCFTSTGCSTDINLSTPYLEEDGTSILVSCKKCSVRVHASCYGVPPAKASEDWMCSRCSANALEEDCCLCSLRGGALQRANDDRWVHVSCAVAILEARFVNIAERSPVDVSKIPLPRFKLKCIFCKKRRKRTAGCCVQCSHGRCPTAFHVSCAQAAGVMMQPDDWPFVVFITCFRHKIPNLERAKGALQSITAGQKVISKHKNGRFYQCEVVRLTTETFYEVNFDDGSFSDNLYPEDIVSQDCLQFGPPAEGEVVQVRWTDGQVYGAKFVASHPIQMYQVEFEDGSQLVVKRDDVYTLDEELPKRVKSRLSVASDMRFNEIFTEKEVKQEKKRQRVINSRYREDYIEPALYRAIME
HP1b binding inh: HTS for Inhibitors of HP1-beta Chromodomain Interactions with Methylated Histone Tails. Chromobox protein homolog 1 (Homo sapiens), P83916. AlphaScreen HP1-beta / biotin-H3K9me3 peptide binding. Potency, µM (titrated, usually from 114 µM), inactives show top-dose activity change, negative = inhibition, hits mostly inhibitors. hit rate 0.56% among 390,000. AID 540317, 2011; note: nearly all actives have a fitted effect of over 70% in size
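HP1-beta protein (50 nM final) preincubated 30 min at room temperature with biotinylated H3(1-18)K9me3 peptide (50 nM) in PBS pH 7.4, 0.01% Tween-20, then compound added for 30 min. AlphaScreen streptavidin donor/nickel chelate acceptor beads (10 ug/mL final), 30 min dark, luminescence read.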
L3MBTL1 block: qHTS Assay for the Inhibitors of L3MBTL1. Lethal(3)malignant brain tumor-like protein 1 (Homo sapiens), Q9Y468. Potency, µM (titrated, usually from 57.1 µM), inactives show at the top dose activity, negative = inhibition, usual class: inhibitors. AID 485360, 2010. hit rate 0.66% among 230,000. AlphaScreen L3MBTL1–H3K9me1 peptide binding; note: % is set by controls: 0 for no effect and ±100 for the full control effect; nearly all actives have a fitted effect of over 60% in size
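AlphaScreen assay: L3MBTL1 (50 nM final) was preincubated 30 min at room temperature with biotinylated H3(1-15)K9me1 peptide (75 nM final), then 30 min with library compounds; streptavidin donor and nickel chelate acceptor beads (10 ug/mL final) added, 30 min dark.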
Active calls of the source: *; ? = inconclusive; . = no result shown; ! = a repeat was not active; [ ] = remark or other dose. Calls come from the whole dose curve; as a rule, active = well fitted inhibition curve with a large enough effect; inconclusive = small, poorly fitted or top-dose-only effect; inactive = no such curve, though single readings can be large or run the other way. Potency is the fitted concentration of half-maximal effect.

SMILES | BAZ2B block | G9a block | JMJD2A Tudor inh | HP1b binding inh | L3MBTL1 block
Cc1ccc(Nc2nc(N)nc(CN3CCN(Cc4ccc5c(c4)OCO5)CC3)n2)cc1C | 40µM* | . | ? | -5% | -13%
CC(=O)c1ccc(NC(=O)c2cc(C)nc3c2c(C)nn3-c2ccc(C)cc2)cc1 | 9%[57.1 µM] | -9%[59 µM] | -8% | 18% | .
S=c1[nH]c(-c2ccc(Cl)cc2)cs1 | 45µM* | 35µM* | ? | -23% | ?
CCCn1c(=O)c2sccc2n2c(CCCC(=O)N3CCN(c4ccccc4OC)CC3)nnc12 | 7% | 16%[59 µM] | -3% | 73% | .
CCCCCCCCCC[N+](C)(C)CC/C=C1/c2ccccc2Sc2ccc(Cl)cc21 | -12% | ? | -32% | 18% | .
O=C(N/N=C/c1ccccn1)c1ccc(NC(=O)c2cccc([N+](=O)[O-])c2)cc1 | 11% | ? | -2%[11.4 µM] | 48% | 46%
COc1ccc(NC(=O)CSc2nc3c(c(=O)n2-c2ccc(F)cc2)SCC3)cc1 | 0% | -16%[59 µM] | -30% | 23% | -12%
Cc1[nH]c(=S)c(C#N)c(-c2ccco2)c1C(=O)N(C)C | -36% | 3.5µM* | 4µM* | -25% | -11%
CCOC(=O)Cn1nc(N2CCN(c3ccc(F)cc3)CC2)ccc1=O | . | 11%[59 µM] | -7% | 39% | .
CCNC(=S)NNc1nncc2ccccc12 | -24% | ? | ? | 3% | -14%
Cc1cc(OCC(=O)Nc2ccc(S(=O)(=O)N3CCN(C)CC3)cc2)cc(C)c1Cl | 50µM* | ? | 50µM* | -17% | -5%[11.4 µM]
Cc1cc(C(=O)CSc2nnnn2C)c(C)n1CCc1ccc(F)cc1 | 5% | 21% | -11% | 26% | -2%
CC(=O)c1ccc(NC(=O)Cc2cccs2)cc1 | 50µM* | ? | ? | -16% | -26%
Cc1ccc(C2=N/C(=C\c3cccs3)C(=O)N2Nc2ccccc2)cc1 | 35µM* | ? | ? | ? | -17%
O=C(NCC(=O)N(CCc1ccccc1)C(C(=O)NC1CCCC1)c1cccnc1)c1ccco1 (centres undefined) | 4% | ? | -4% | 9% | 3%
N#Cc1cccc(NS(=O)(=O)c2ccc3c(c2)CCC(=O)N3)c1 | . | . | -4% | . | .
COc1ccc(-c2cnc(C)o2)cc1S(=O)(=O)Nc1ccc(F)cc1F | ? | 3%[59 µM] | -17% | 41% | .
CC(=O)NCCc1c[nH]c2ccc(O)cc12 | . | 11µM*! | -9% | 35% | .
COc1ccc(CNC(=O)CN2C(=O)CSc3ccc(S(=O)(=O)N4CCCC4)cc32)cc1 | -3% | -5%[59 µM] | -6% | 50% | .
COc1cc(/C=N/Nc2nc3ccccc3s2)cc([N+](=O)[O-])c1O | 35µM* | 32µM* | 40µM* | ? | -11%
Cc1cccc(NC(=O)c2sc3nc(-c4ccccc4)cn3c2C)c1C | -4% | 21%[59 µM] | -23% | 21%[57 µM] | .
CCN(CC)S(=O)(=O)c1cc(NC(=O)Cn2ncc(Cl)c(Cl)c2=O)ccc1C | -18% | 0% | -7%[11.4 µM] | 25% | 18µM*
CCc1cc(=O)oc2c(C)c(O)c(CN3CCCCC3)cc12 | 9% | 20% | 79µM* | 24% | 3%
CCN(CC)c1ccc(/C=N/N2C(=O)c3ccccc3C2=O)c(O)c1 | 15% | ? | -26% | 9% | 33%
COc1ccc(Oc2ncc3nc(-c4ccc(OC)cc4)c(=O)n(C4CC4)c3n2)cc1 | . | 2%[0.501 µM] | . | . | .
SMILES | BAZ2B block | G9a block | JMJD2A Tudor inh | HP1b binding inh | L3MBTL1 block
COc1cc(/C=N/N=C(\N)c2nonc2N)ccc1O | 12% | 1% | -23% | -29% | .
Cc1ccc(CNc2nc(-c3ccco3)nn2C(=O)c2ccccc2[N+](=O)[O-])cc1 | 8.9µM* | 13µM* | ? | ? | .
COc1ccc(NC(=O)C(OC(=O)Cn2cnc3c2c(=O)n(C)c(=O)n3C)c2ccccc2)cc1Cl (centres undefined) | . | . | -15% | 35% | .
Cc1ncc(COCc2ccccc2)c(CO)c1OCc1ccccc1 | . | . | -2% | 41% | .
NS(=O)(=O)c1ccc(NC(=S)NC(=O)C2CCCC2)cc1 | -23% | 71µM* | -14% | 34% | .
C[C@]12CC[C@@H]3c4ccc(O)cc4[C@@H](O)C[C@H]3[C@@H]1CC[C@@H]2O | 6% | 14% | . | . | 7%
Cc1ccc(S(=O)(=O)NC(C)C(=O)N2CCOCCOCCOCC2)cc1 (centres undefined) | 12% | 71µM* | -5% | -16% | .
COc1cc(CC2C(=O)Nc3ccccc32)cc(C)c1O (centres undefined) | -12% | 35µM* | -10% | 16% | .
CCC(=O)N1CCN(c2ccc(NC(=O)COc3ccccc3Cl)cc2)CC1 | -8% | 16µM* | -25% | 26% | .
CCOC(=O)c1ccc(NC(=O)c2ccc(CN3C(=O)CCn4nc(C)cc43)cc2)cc1 | 19% | -3%[59 µM] | -14% | 64% | .
CCS(=O)(=O)C1=NN2C(=N)/C(=C\c3ccc(OC(=O)c4ccco4)c(Br)c3)C(=O)N=C2S1 | 50µM* | -17%[59 µM] | . | . | .
CSC1=NC(C)(C)C=C(/C=C/c2ccc(Cl)cc2)N1 | ? | 28µM* | ? | ? | -11%
CCOC(=O)C1CCCN(C(=O)Cn2ncc3c(C)n(Cc4ccccc4Cl)c(C)c3c2=O)C1 (centres undefined) | -17% | -32%[59 µM] | -22% | 11% | .
COc1cc(O)c(C(CC(=O)N2CCCC(C)C2)c2ccc(N(C)C)cc2)c(OC)c1 (centres undefined) | 50µM* | ? | 40µM* | ? | .
COc1cccc(/C=N/Nc2nc(Nc3ccccc3)nc(-n3nc(C)cc3C)n2)c1O | -29% | 16% | ? | 10% | .
Cc1ccc(/C(O)=C2/C(=O)C(=O)N(CCN3CCOCC3)C2c2cccnc2)cc1 (centres undefined) | 10% | ? | 89µM* | 46% | -1%
CCN(Cc1ccccc1)c1ccc(Br)cn1 | . | . | 88% | . | .
C=CCn1c(=N)n(CC(=O)c2cccc([N+](=O)[O-])c2)c2ccccc21 | ? | . | -16% | 8% | -12%
Fc1ccc(CSc2nnc(-c3ccccn3)o2)cc1 | -5% | 10%[59 µM] | 1% | 47% | 0%
S=c1nc(COc2ccccc2)[nH]c2ccccc12 | -3% | 18µM* | -28% | -11% | .
CCc1ccc(NC(=O)C(=O)NCC(c2cccnc2)N2CCN(c3ccc(F)cc3)CC2)cc1 (centres undefined) | 6% | ? | -16% | 32% | .
CC(C)(C)c1ccc(C(=O)NNc2cc(N3CCCCC3)nc(N3CCCCC3)n2)cc1 | 10µM* | -33%[59 µM] | ? | 7.1µM* | -3%

Source: PubChem (National Center for Advancing Translational Sciences (NCATS))
